Only some compounds are listed: those with a hit (about 2.1% of all), similar ones and a draw of the others.
IEC-6 cytotox: cytotoxicity in IEC-6 intestinal epithelial cells, primary screen, cytotoxicity control for KLF5 inhibitor project, cell-based, luminescence; 290,000 tested, 0.78% active; inhibition, % at 5 µM; IEC-6 cytotoxicity, luminescence viability; in the data active = inhibition above about 22%;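 note: 0% = plate median of test compound wells and 100% = cytotoxic reference compound wells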
APP 5UTR inh: inhibitors of APP translation via 5'UTR reporter, primary screen, APP 5'UTR luciferase, SH-SY5Y cells; AID 1285, 2008; SH-SY5Y APP 5'UTR-luciferase reporter, luminescence; inhibition, % at 2 µM; 190,000 tested, 0.82% active;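 active = inhibition above a set limit, derived from the sample mean plus 3 SD, cut at about 45% in these data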
Ba/F3 V617F tox: reduced viability of JAK2V617F-dependent Ba/F3 cells, primary screen, JAK2V617F inhibitor project, cell-based, Ba/F3 EpoR-JAK2V617F, luminescence; AID 1446, 2008; 220,000 tested, 1.1% active; ATP luminescence; inhibition, % at 5.6 µM;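 active = inhibition above the campaign mean plus 3 SD over all tested compounds, cut at about 24% in these data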;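 note: cytokine-independent growth of Ba/F3 cells driven by EpoR plus mutant JAK2; 0% = DMSO-treated cells and 100% = JAK inhibitor I control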
KLF5 inh: KLF5 expression inhibitors, primary screen, DLD-1 cells, luminescence; DLD-1 KLF5 promoter-luciferase reporter; inhibition, % at 5 µM; 290,000 tested, 0.23% active;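 active = inhibition above a per-plate limit of that plate's mean compound inhibition plus 3 SD, cut at about 60% in these data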;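 note: 0% = DMSO wells and 100% = LY294002 at 200 µM; higher means less KLF5 promoter-driven luciferase light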
BaF3 tox: parental Ba/F3 cell viability inhibition, counter-screen for JAK2V617F inhibitor project, murine pro-B, CellTiter-Glo luminescence. CellTiter-Glo ATP luminescence. inhibition, % at 5.6 µM. 220,000 tested, 1.1% active. AID 1486, 2009;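 active = inhibition above a per-campaign cutoff, the mean inhibition of all tested compounds plus 3 SD, cut at about 27% in these data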;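 note: 0% = DMSO wells and 100% = JAK Inhibitor I control wells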
aSyn UTR inh: MLPCN primary screen, SNCA 5' untranslated region. alpha-synuclein 5'UTR reporter, inhibitor activity. inhibition, % (tested at 7.5 µM). 300,000 tested, 0.82% active. AID 1813, 2009; in the data active = inhibition above about 60%;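 note: H4 neuroglioblastoma cells stably carrying SNCA 5'UTR luciferase fusion; 0% = DMSO wells and 100% = positive control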
* hit, by the source's call; . = not tested or not shown.

SMILES	IEC-6 cytotox	APP 5UTR inh	Ba/F3 V617F tox	KLF5 inh	BaF3 tox	aSyn UTR inh
Cc1cnc(CNC(=O)c2ccc3oc(C(C)C)nc3c2)[nH]1	-9	.	.	-40	.	1
Cn1c(SCC(=O)Nc2cccc(S(=O)(=O)NC3=NCCCCC3)c2)nnc1-c1ccccc1	-5	-12	0	10	3	-4
O=C(CCNC(=O)C1CCN(S(=O)(=O)c2ccc(F)cc2)CC1)NCc1ccncc1	9	.	.	-1	.	8
COC(=O)Nc1nc2ccc(-c3n[nH]c(=O)c4ccccc34)cc2[nH]1	-4	55*	-3	-25	3	-9
COc1ccc(CC2=CC(=O)c3ccccc3C2=O)cc1	-1	.	.	-55	.	-24
CCCOc1ccc(C(=O)NNC(=S)NC(C)=O)cc1	6	-4	3	0	4	68*
O=C(CSCc1ccccc1)NNc1c(F)c(F)cc(F)c1F	-9	.	.	-19	.	4
O=C(CSc1nnc(-c2ccco2)c(-c2ccco2)n1)Nc1ccccc1	-14	50*	-3	-6	-1	19
O=C(N/N=C/c1sc(N2CCOCC2)nc1-c1ccccc1)c1cccc(S(=O)(=O)N2CCOCC2)c1	-2	.	4	-3	6	87*
CC(=O)c1cccc(OCC(O)CN2CCN(C(=O)c3ccco3)CC2)c1 (centres undefined)	0	.	.	-3	.	31
CC(=O)OCCc1c2ccccc2c(CCCN(C)C)c2ccccc12	.	.	.	.	.	103*
Cc1oc2c(CN3CCOCC3)c(O)ccc2c(=O)c1-c1ccc(Cl)cc1	5	.	41*	-51	48*	1
CCCCCCC(=O)Nc1ccc(C(=O)N2CCCC2)cc1	-1	12	-3	0	4	23
COc1cc2c(cc1OC)-c1cc(NC3CCCCCCC3)nc(=O)n1CC2	0	-5	3	-22	9	70*
COc1ccc(-c2n(Cc3ccccc3)c3ccccc3[n+]2Cc2ccccc2)cc1	11	-13	96*	9	74*	55
CC(=O)N(O)CCCCCNC(=O)CCC(=O)N(O)CCCCCNC(=O)CCC(=O)N(O)CCCCCN	1	13	4	-7	9	75*
Nc1nc(NCCOCCO)nc(NC2CCCCC2)c1[N+](=O)[O-]	-2	.	.	-15	.	68*
CC1CCC(C(C)C)C(OC(=O)C[n+]2cc(-c3ccc(Cl)cc3)n3c2CCC3)C1 (centres undefined)	6	.	0	-119	-2	-2
COc1ccc(OC)c(/C=C/C(=O)N(C)CC(=O)Nc2cc(C)ccc2C)c1	3	66*	-3	-36	-1	18
CCC1Oc2ccc(C)cc2N(CC(=O)NCc2ccco2)C1=O (centres undefined)	-1	4	1	-26	90*	-17
O=S(=O)(c1ccc(Cl)c(NC(=S)Nc2cccc(O)c2)c1)N1CCOCC1	-2	6	0	-33	3	-5
O=c1[nH]cc(O)c(=O)[nH]1	0	.	4	4	-3	19
C=C1[C@@H](C)C2[C@H](Cc3ccccc3)NC(=O)[C@]23OC(=O)CC[C@H](O)CCC[C@H](C)C/C=C/[C@H]3[C@@H]1O (some centres undefined)	.	.	.	.	.	80*
CCOc1ccccc1CN1CCN(C/C=C/c2ccc(OC)cc2)CC1CCO (centres undefined)	11	15	4	10	43*	4
COc1ccc(C(=O)O)cc1S(=O)(=O)Nc1ccccc1Cc1ccccc1	1	.	.	4	.	1
SMILES	IEC-6 cytotox	APP 5UTR inh	Ba/F3 V617F tox	KLF5 inh	BaF3 tox	aSyn UTR inh
C=C[C@@]1(C)CC(=O)[C@]2(O)[C@@]3(C)[C@@H](O)CCC(C)(C)[C@@H]3[C@H](OC(C)=O)[C@H](O)[C@@]2(C)O1	.	.	.	.	.	66*
CN1C(=O)Cc2cc(S(=O)(=O)N3CCN(c4ccccc4F)CC3)ccc21	-4	.	.	-15	.	-26
Cc1cccc(OCC(O)Cn2c(=N)n(CCN3CCCCC3)c3ccccc32)c1 (centres undefined)	6	-2	25*	-18	55*	-59
CCCCCCOc1ccc(OC(=O)c2ccncc2)cc1	13	-3	44*	-29	32*	-38
COc1ccc(C(=O)C(Sc2nnc(C)c(=O)[nH]2)c2ccc(OC)cc2)cc1 (centres undefined)	2	.	1	-47	-7	-2
NNC(=O)c1cccc(COc2ccccc2Br)c1	2	-173	-1	-113	3	-72
Cc1ccccc1N(C)S(=O)(=O)c1nnc(NC(=O)c2ccco2)s1	-4	.	.	-6	.	-11
Cc1ccc(N2C(=O)c3ccccc3C2O)nc1 (centres undefined)	17	-113	20	-50	26	73*
CC(C)[C@H](NC(=O)N1CC(=O)Nc2ccccc21)C(=O)N1CCC[C@@H]1C(=O)O	-3	.	.	-13	.	-36
Nc1ccc2nc(-c3ccc(N)c(Cl)c3)[nH]c2c1	-1	-59	13	-87	14	-115
S=c1[nH]nc(-c2ccc(Cl)cc2)n1/N=C/c1ccco1	1	.	0	-22	0	9
CC(C)CN1C(=O)NC(NC(=O)c2ccco2)(C(F)(F)F)C1=O (centres undefined)	-1	5	0	-25	95*	9
Cc1ccc(-c2cc(C(=O)N/N=C/c3c(C)nn(-c4ccccc4)c3C)[nH]n2)cc1	4	95*	1	-7	2	66*
O=C(CN(Cc1ccccc1F)S(=O)(=O)c1ccc(Cl)cc1)NCC1CCCO1 (centres undefined)	-3	.	.	-19	.	4
CN(C)CCCNc1cc(C(C)(C)C)nc2c(-c3ccc(Cl)cc3)cnn12	-3	.	3	-24	3	108*
CCc1ccc(C(=O)/C=C/c2ccc([N+](=O)[O-])o2)cc1	0	54*	-3	0	2	-151
Cc1ccc(-c2nn(-c3ccccc3)cc2CSC(=N)N)cc1	1	-16	2	-15	5	119*
O=C(NC(Cc1ccccc1)C(=O)N1CCCCC1)c1ccccc1 (centres undefined)	.	.	.	.	.	3
Cc1cc(NC(=O)COC(=O)c2ccc(S(=O)(=O)N3CCCC3)cc2)no1	-1	-8	-1	-18	5	7
C[N+](C)(CC#Cc1ccccc1)CC(=O)c1ccccc1	-2	-16	-1	-9	11	-12
CC(NC(=O)Cn1ncc(Cl)c(Cl)c1=O)C12CC3CC(CC(C3)C1)C2 (centres undefined)	25*	96*	63*	-6	75*	88*
COc1cc(/C=C/C(=O)O)ccc1O	.	.	.	.	.	-8
CCOC(=O)N1CCN(C(=O)c2cc3cc(OC)c(OC)cc3[nH]2)CC1	4	.	.	-10	.	5
Cc1ccc(CN2C(=O)/C(=C\c3ccc(C(=O)NCc4cccnc4)cc3)Oc3ccccc32)cc1	0	72*	-4	-14	-2	101*
CC(=O)NC1=C(N(C)C2CCS(=O)(=O)C2)C(=O)c2ccccc2C1=O (centres undefined)	0	2	1	-43	10	10

High-throughput results as filed in PubChem BioAssay.
